# NPR1 activator = GC-A (human) enzyme activation; activation, % at 10 µM; actives 0.14% (n = 370,000); HEK293 GC-A cells, cGMP TR-FRET, EC30 ANP; 0% at EC30 ANP, 100% saturating ANP; P16066; in the data active means activation above about 40%
# Target sequence (P16066 whole entry, looked up): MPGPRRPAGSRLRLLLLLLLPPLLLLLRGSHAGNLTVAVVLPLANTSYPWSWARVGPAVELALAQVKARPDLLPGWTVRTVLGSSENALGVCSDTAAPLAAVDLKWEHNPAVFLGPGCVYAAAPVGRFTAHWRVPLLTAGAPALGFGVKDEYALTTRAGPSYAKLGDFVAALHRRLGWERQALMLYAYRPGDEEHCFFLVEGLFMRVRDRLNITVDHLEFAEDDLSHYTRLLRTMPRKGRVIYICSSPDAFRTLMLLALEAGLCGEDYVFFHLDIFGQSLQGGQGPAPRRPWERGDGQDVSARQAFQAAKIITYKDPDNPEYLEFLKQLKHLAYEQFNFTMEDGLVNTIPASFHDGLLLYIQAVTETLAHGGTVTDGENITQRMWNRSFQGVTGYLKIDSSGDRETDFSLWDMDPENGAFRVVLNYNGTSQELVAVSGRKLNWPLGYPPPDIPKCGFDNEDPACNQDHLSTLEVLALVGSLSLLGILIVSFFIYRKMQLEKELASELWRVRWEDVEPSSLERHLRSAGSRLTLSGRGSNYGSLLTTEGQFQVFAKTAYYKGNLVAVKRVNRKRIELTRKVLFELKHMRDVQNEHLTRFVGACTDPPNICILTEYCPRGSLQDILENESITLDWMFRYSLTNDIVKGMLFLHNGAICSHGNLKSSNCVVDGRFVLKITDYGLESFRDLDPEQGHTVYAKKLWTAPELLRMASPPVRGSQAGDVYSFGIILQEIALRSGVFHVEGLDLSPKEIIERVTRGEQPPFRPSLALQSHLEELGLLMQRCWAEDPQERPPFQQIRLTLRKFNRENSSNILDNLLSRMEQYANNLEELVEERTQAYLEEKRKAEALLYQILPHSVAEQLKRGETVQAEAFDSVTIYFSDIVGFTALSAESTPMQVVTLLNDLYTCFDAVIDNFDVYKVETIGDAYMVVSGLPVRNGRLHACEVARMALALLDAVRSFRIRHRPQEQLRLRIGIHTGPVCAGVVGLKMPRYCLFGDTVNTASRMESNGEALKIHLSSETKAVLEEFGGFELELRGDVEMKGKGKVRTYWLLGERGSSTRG
# GC-B act = GC-B (human) receptor activation; activation, % at 10 µM; P20594; actives 0.11% (n = 370,000); HEK293-GC-B cells, CNP EC30, cGMP TR-FRET; 0% at EC30 CNP, 100% saturating CNP;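 active means activation at 10 µM reaching about 35% in either raw or pattern-adjusted values, limit read from the data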
# ADAM10 inh = ADAM10 inhibition, QFRET primary screen; recombinant ADAM10, EDANS/DABCYL FRET peptide cleavage, 3 h; inhibition, % at 7 µM; actives 0.62% (n = 370,000);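 active means inhibition above a per-campaign cutoff equal to the mean of compounds falling between control-based bounds plus 3 SD, cut at about 20% in these data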;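 further: 0% = DMSO wells while the 100% control is not disclosed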
# FAS TE block = blocks the thioesterase domain of human fatty acid synthase | recombinant FAS-TE, OMFH fluorogenic substrate, fluorescence endpoint | actives 0.67% (n = 360,000) | AID 602261 | inhibition, % at 15 µM;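 active means compounds whose normalised, plate-corrected inhibition of enzyme fluorescence in the single-dose primary screen is 50% or more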;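 further: 0% = DMSO with enzyme and 100% = substrate without enzyme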
# ADAM17 inh = ADAM17 inhibition, QFRET primary screen; inhibition, % at 6.95 µM; P78536; actives 0.83% (n = 370,000); recombinant ADAM17, EDANS/DABCYL FRET peptide cleavage;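 active means inhibition above the mean of compounds lying between control limits plus 3 SD, set per campaign, cut at about 8.5% in these data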;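 further: 0% = DMSO-only wells as the low control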
# Active calls of the source: *; i = inactive; · = no result shown. In the library only some 2% were active in any assay of this set; here they are far more common.
SMILES,NPR1 activator,GC-B act,ADAM10 inh,FAS TE block,ADAM17 inh
Cc1ccc(C(=O)NCCSc2ccc(Cl)cc2)cc1[N+](=O)[O-],-2.6,4.4,6.5,40.4,0.3
Oc1ccc(Cl)cc1Cc1cc(Cl)ccc1O,3.6,-4.4,25.6*,18.6,7.5
CC12CCC(=O)C=C1CCC1C2CCC2(C)C(c3csc(N)n3)CCC12 (centres undefined),-6.0,-2.6,23.6*,-24.9,1.5
CC(NC(=O)c1ccc(N(C)C)c([N+](=O)[O-])c1)c1ccc(-n2ccnc2)cc1 (centres undefined),-4.8,-9.2,-2.0,45.8,-1.9
CN1CC=C(c2ccccc2)N(c2ccccc2)C1=O,10.5,0.4,0.2,·,1.1
CN(C)S(=O)(=O)c1cccc(-c2nnc(SCc3ccc4c(c3)OCCO4)o2)c1,2.7,5.5,20.4*,-146.4,11.6*
CCOC(=O)[C@]12CCCC=C1N(CCCOC)C(=O)[C@@H]2CC(=O)NCCCN1CCCC1=O,1.2,-1.4,4.1,·,-1.1
CCOC(=O)Cc1cc(=O)n2[nH]c(C)c(-c3ccccc3)c2n1,36.2,43.2*,-19.4,-9.2,-6.5
C=CCn1c(Cc2cccs2)nnc1SCC(=O)Nc1ccc(OCc2ccccc2)cc1,-1.4,-6.9,13.2,·,7.6
NC(=O)c1cccc(-c2coc3c(C(=O)NCc4ccccc4)cccc23)c1,21.0,37.4*,-5.9,-10.2,-3.2
C[C@@H]1CCN(C2CC2)S(=O)(=O)c2c(cccc2N2CCC[C@H]2C)O1,0.3,-0.1,-19.4,·,-5.9
COc1ccccc1CNC(=O)N1CCC(c2nc3ccc(Cl)cc3[nH]2)CC1,-3.5,-8.0,-3.2,·,-1.2
Fc1c(F)c(F)c(/C=N/NC(=S)Nc2cccnc2)c(F)c1F,58.1*,0.8,0.1,8.4,0.2
CCC(C(=O)Nc1ccccc1N1CCCC1)c1cccc(C)c1 (centres undefined),-10.4,-23.3,5.9,·,0.6
O=C(NCc1ccco1)c1ccc(COc2cc(Cl)ccc2Cl)cc1,40.7*,4.5,5.5,22.0,6.6
Cc1ccc(/C=C2/NC(=O)N(Cc3ccc(Br)cc3)C2=O)o1,2.8,48.8*,5.7,-1.2,1.9
COc1ccc(CN(C(=O)CSc2nnc(-c3c[nH]c4ccccc34)o2)c2ccc(F)cc2)cc1OC,-19.0,-14.9,21.5*,13.9,8.1
Cc1ccc(/C=C/C(=O)Nc2ccc([N+](=O)[O-])cc2)o1,7.9,-10.3,14.1,17.3,5.2
O=C1C=C(c2c(O)ccc3ccccc23)c2ccccc2C1=O,44.0*,48.9*,-0.2,11.3,4.2
CCOc1cc(/C=C(\C#N)C(=O)Nc2cccc(C(=O)O)c2)cc(Br)c1OC(=O)c1ccc(OC)cc1,1.6,-7.9,12.0,84.3*,2.8
CCS(=O)(=O)Nc1ccc2c(c1)C(=O)N(C)[C@@H]1CC[C@H](CC(=O)N3CCCCC3)O[C@H]1CO2,1.5,-1.3,2.0,·,0.1
O=C(O)CN1C(=O)/C(=C\c2ccccc2OCc2ccc(Cl)cc2Cl)SC1=S,1.5,2.1,3.6,39.3,0.1
CCCCN(C)C(=O)C(Cc1ccccc1)NS(=O)(=O)c1ccc2c(c1)c(=O)n(C)c(=O)n2C (centres undefined),-1.3,46.9*,-4.2,3.6,0.3
COCCCNC(=O)CSc1nnc(-c2cccnc2)n1C1CCCCC1,2.5,16.4,-5.1,·,-4.5
CCCCC[C@H](C)N1C[C@H](COCc2ccccc2)Oc2cc(N3CC[C@@H](O)C3)ccc2S1(=O)=O,-1.7,-0.8,6.6,28.1,6.8
SMILES,NPR1 activator,GC-B act,ADAM10 inh,FAS TE block,ADAM17 inh
O=c1c2c3nc4ccccc4nc3n(Cc3ccccc3)c2ncn1Cc1ccco1,46.1*,47.9*,i,9.4,-320.4
O=C(Nc1cccc(NC(=O)c2cc([N+](=O)[O-])ccc2Cl)n1)c1cc([N+](=O)[O-])ccc1Cl,·,·,·,56.6*,·
Cc1cc(NC(=O)c2cc([N+](=O)[O-])ccc2Cl)no1,4.5,5.7,-0.8,21.6,-3.2
CCN(CC)S(=O)(=O)c1ccc2oc(C(=O)NCc3ccc(F)cc3)c(C)c2c1,·,·,22.3*,27.8,8.8*
O=C(Nc1ccccc1)Nc1nc2ncccn2c1-c1ccc(F)c(F)c1,1.9,6.2,-89.0,·,-28.3
CCOc1ccc(C2/C(=C(\O)c3c(C)[nH]c(C(=O)OC)c3C)C(=O)C(=O)N2CCN(C)C)cc1 (centres undefined),6.7,-1.0,·,-8.3,·
Cc1c(N=C2N=C(NC(=O)Nc3ccc(Cl)cc3)c3ccccc32)c(=O)n(-c2ccccc2)n1C,75.8*,-3.0,-5.1,-46.6,-2.2
CN(C)C(=O)COC(=O)c1ccccc1Nc1ccc(SC(F)F)cc1,41.9*,0.7,-9.2,38.1,0.8
COC(=O)c1ccc(-c2ccc3c(c2)[C@]2(CCC[C@@H](OCc4ccccc4)[C@@H]2NC(=O)CCc2ccccc2)C(=O)N3Cc2ccccc2)cc1,0.9,4.7,-114.8,·,-20.9
COC1=C(OC)C(=O)C(Sc2ccc3ccccc3c2)=CC1=O,40.1*,19.6,-2.8,13.8,4.4
COc1ccc(N2CCN(c3oc(COc4ccccc4Cl)nc3C#N)CC2)cc1,-0.3,-7.2,4.4,28.9,-0.7
CC1=CC(O)(c2ccccn2)P(=O)(c2ccccc2)C=C1C (centres undefined),5.3,2.5,-10.7,·,-9.9
CC12CCC(=O)C=C1CCC1C2C(O)CC2(C)C(c3csc(N)n3)CCC12 (centres undefined),-0.1,3.4,1.0,-2.7,-1.2
COc1cccc([C@H]2NC(=O)C/C=C/[C@@H](C)[C@@H](c3cccc(OC)c3)NC(=O)C/C=C/[C@H]2C)c1,3.0,-8.0,-11.9,·,-0.7
CC(C)N(Cc1cn(Cc2ccccc2)nn1)S(=O)(=O)c1ccccc1Br,2.9,-4.1,5.4,·,-0.5
COc1ccc(NCC(=O)N/N=C/c2c(C)nn(Cc3ccccc3)c2Cl)cc1,4.3,-3.6,7.2,-6.6,1.4
Cc1ccc2c(c1)C1CS(=O)(=O)N(CC(C)C)C(=O)N1C2 (centres undefined),-1.9,-3.2,3.7,·,-1.3
CN(C)CCCN(C(=O)c1ccc2c(c1)CCCC2)c1nc2ccc(Cl)cc2s1,-12.2,-4.5,17.3,27.1,8.7*
O=C(Nc1ccc(F)cc1)N[C@@H]1C[C@@H]2O[C@H](CO)CC[C@@H]2O[C@@H]1CCc1ccc(C2=CCCC2)cc1,7.4,-6.9,6.0,·,6.6
Cc1ccccc1S(=O)(=O)N1[C@@H](c2ccccc2)C(C(=O)O)=CC[C@H]1c1ccc(Cl)cc1,-0.8,2.5,-2.6,1.7,-2.2
COc1ccc(CN(CCN2CCOCC2)C(=O)c2ccccc2C)cc1OC,6.4,-5.7,-3.9,·,-4.0
Cc1ccc(CN2C(C(=O)NC3CCCC3)CSCCS2(=O)=O)cc1 (centres undefined),-2.8,-5.0,-0.9,·,0.1
CC(C)n1cc(/C=C(\C#N)S(=O)(=O)c2ccccc2)c2ccccc21,37.5,51.0*,-3.6,24.6,7.5
O=C(N/N=C/c1cccnc1)c1ccc(S(=O)(=O)N2CCCCCC2)cc1,-2.8,-9.8,-26.3,-2.8,-9.6

# Screening data as filed in PubChem BioAssay.
